This passage reports Potency and activity (max response) results from PubChem BioAssay (NCATS).

Where “and” joins values, the source holds several entries; their conditions need not be identical. Equal entries are not always repeated. Results filed as inconclusive are left out. Some structures have more than one record in an assay (separate samples or runs), and their calls can disagree. Calls of active or inactive are those of the source. Calls come from the whole dose curve; as a rule, active = well fitted curve in the direction sought with a large enough effect; inconclusive = small, poorly fitted or top-dose-only effect, or another doubt; inactive = no such curve, though single readings can be large; an effect the other way counts as inactive or inconclusive.

Assay [1] can be described thus: Viability qHTS for spleen associated tyrosine kinase inhibitor (SYKi) naive MV4-11 cells (AID 1963823). Note: nearly all actives have a fitted effect of over 40% in size. The method, boiled down: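 CellTiter-Glo luminescence, 10 min room-temperature incubation, gave viability. Cells: naive MV4-11 (500/well), treated 72 hr at 37 C, 5% CO2.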
In general terms: qHTS replaces the single test concentration by a dilution series.

Assay [2] in a line: Quantitative highthroughput screen to assess conditional lethalithy of NOMO1 cells grown in RPMI1640 with untreated serum (RPMI+s) (AID 1963876).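 For Viability: 100% = DMSO wells and 0% = empty wells without cells.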 Note: nearly all actives have a fitted effect of over 35% in size. The method, boiled down:
(§1)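 Each medium arm—HPLM with 10% dialyzed FBS, or RPMI1640 with 5 mM glucose and 10% untreated or dialyzed FBS—was screened against an 11-point, 3-fold compound titration for 48 h at 37 °C, with CellTiter-Glo luminescence as endpoint.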

A short description of assay [3]: Quantitative highthroughput screen to assess conditional lethalithy of P12 Ichikawa cells grown in Human Plasma-Like Medium with dialyzed fetal bovine serum (HPLM+ds) (AID 1963879). For Viability: series mostly up to about 46 µM. Note: nearly all actives have a fitted effect of over 35% in size. The following applies: Potency: viability. The method, boiled down: as §1
Assay [4] is described as follows: Quantitative highthroughput screen to assess conditional lethalithy of P12 Ichikawa cells grown in RPMI1640 with dialyzed fetal bovine serum (RPMI+ds) (AID 1963880).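 For Viability: 100% = DMSO wells and 0% = empty wells on each plate.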 Note: nearly all actives have a fitted effect of over 35% in size. The conditions noted are these: Potency: P12-Ichikawa viability. The method in brief: as §1
Assay [5] is described as follows: Quantitative highthroughput screen to assess conditional lethalithy of P12 Ichikawa cells grown in RPMI1640 with untreated serum (RPMI+s) (AID 1963881).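 For Viability: series mostly up to about 46 µM; 100% = DMSO wells and 0% = empty wells without cells.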 Note: nearly all actives have a fitted effect of over 35% in size. The following applies: Potency: viability. The method in brief: as §1
The nature of assay [6]: Quantitative highthroughput screen to assess conditional lethalithy of SEM cells grown in Human Plasma-Like Medium with dialyzed fetal bovine serum (HPLM+ds) (AID 1963882). For Viability: series mostly up to about 46 µM. Note: nearly all actives have a fitted effect of over 35% in size. The method in brief:
as §1

A short description of assay [7]: Quantitative highthroughput screen to assess conditional lethalithy of SEM cells grown in RPMI1640 with unreated serum (RPMI+s) (AID 1963883).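 For Viability: 100% = DMSO wells and 0% = empty wells without cells.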 Note: nearly all actives have a fitted effect of over 35% in size. The method, boiled down: as §1
A short description of assay [8]: Quantitative highthroughput screen to assess conditional lethalithy of SEM cells grown in RPMI1640 with dialyzed fetal bovine serum (RPMI+ds) (AID 1963884).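 For Viability: series mostly up to about 46 µM; 100% = DMSO control wells and 0% = empty wells without cells.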 Note: nearly all actives have a fitted effect of over 35% in size. The method in brief:
as §1

The nature of assay [9]: Cellular viability qHTS for adrenocortical cancer (ACC) cell line SW-13 (AID 1963989).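 For activity (max response): cells grown in serum-free medium with ITS supplement; % is set by controls: 0 for no effect and ±100 for the full control effect.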 Note: nearly all actives have a fitted effect of over 65% in size. The following applies: SW-13 ACC cells viability, CellTiter-Glo, 48 h; activity (max response): stronger effect = lower value. The method, boiled down:
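48 h treatment, SW-13 in ITS/DMEM serum-free; doses up to 46 uM; readout CellTiter-Glo luminescence; curve fit four-parameter logistic.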

Assay [10] is described as follows: Cellular viability qHTS for adrenocortical cancer (ACC) cell line NCI-H295R (AID 1963990). Note: nearly all actives have a fitted effect of over 60% in size. The method in brief: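 Compound titrations (up to 46 uM final) are applied to NCI-H295R cultures for 48 h at 37C. Viable cell number is estimated by CellTiter-Glo signal, normalised to DMSO and doxorubicin controls.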
A short description of assay [11]: Quantitative highthroughput screen to assess conditional lethalithy of NOMO1 cells grown in RPMI1640 with dialyzed fetal bovine serum (RPMI+ds) (AID 1963877).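 For Viability: series mostly up to about 46 µM; 100% = DMSO control wells and 0% = empty wells.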 Note: nearly all actives have a fitted effect of over 30% in size. The method in brief:
as §1

Assay [12] can be described thus: Quantitative highthroughput screen to assess conditional lethalithy of NOMO1 cells grown in Human Plasma-Like Medium with dialyzed fetal bovine serum (HPLM+ds) (AID 1963878).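 For Viability: 100% = DMSO wells and 0% = empty wells on each plate.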 Note: nearly all actives have a fitted effect of over 35% in size. The method, boiled down: as §1
Potency is the fitted concentration of half-maximal effect.

Consider `Cc1cccc(Nc2ccncc2S(=O)(=O)NC(=O)NC(C)C)c1`, for which the Potency result in assay [1], in assay [2], in assay [3], in assay [4], in assay [5] and in assay [6] was “inactive” each time. Also, the Potency entry in [7], in assay [8] and in [10] was “inactive” each time. Moreover, the activity (max response) in assay [9] is -3.35% (inactive).
For the compound `O=C(NCC1CCCCN1)c1cc(OCC(F)(F)F)ccc1OCC(F)(F)F` (stereo unspecified), the Potency entry in assay [1], in assay [8] and in [10] was “inactive” throughout. Moreover, the Potency in assay [2] is 0.332 µM (active); in assay [3], 1.87 µM (active); in assay [4] it was 2.96 µM (active); in assay [5], 1.66 µM (active). The activity (max response) in assay [9] was -4.23% (inactive).
Take `CCCCOc1ccc(CC(=O)NO)cc1`: the Potency result in assay [1] was “inactive and 14.8 µM (active)”. The Potency entry in assay [2], in assay [11], in assay [12] and in [10] was “inactive” in each case. In assay [9], the activity (max response) was -10.9% (inactive).
On to `CCc1nc(N)nc(N)c1-c1ccc(Cl)cc1`, for which the Potency is 3.76 µM (active) in assay [1]; 1.87 µM (active) in assay [3]; 10.5 µM (active) in assay [5]; 1.46 µM (active) and 3.98 µM (active) in [9]; 2.59 µM (active) and 1.78 µM (active) in assay [10]. In addition, the Potency entry in [2] and in assay [7] was “inactive” each time.
`COc1cc(C)c(Sc2cnc(NC(=O)c3ccc(CNC(C)C(C)C)cc3)s2)cc1C(=O)N1CCN(C(C)=O)CC1` (stereo unspecified): the Potency in assay [1] was 5.25 µM (active) and 5.17 µM (active); in assay [8] it was 5.26 µM (active); in assay [9], 17.8 µM (active); in [10], 7.94 µM (active). Also, the Potency result in [2], in [11], in assay [3] and in assay [5] was “inactive” in each case.
With `CCCCN(CCCC)C(=O)CN1C[C@H](c2ccc3c(c2)OCO3)[C@@H](C(=O)O)[C@@H]1c1ccc(OC)cc1`, the Potency in assay [1] is 16.6 µM (active); in assay [6], 2.09 µM (active). The Potency result in assay [2], in assay [11], in [3], in assay [4] and in assay [10] was “inactive” in each case. In addition, in assay [9], the activity (max response) is -6% (inactive).
Turning to `NS(=O)(=O)NCCNc1nonc1C(=Nc1ccc(F)c(Br)c1)NO`, the Potency entry in assay [1] and in assay [10] was “inactive” each time. Besides, the Potency was 2.63 µM (active) in assay [2]; 8.31 µM (active) in assay [11]; 2.34 µM (active) in assay [3]; 8.31 µM (active) in assay [4]; 5.24 µM (active) in assay [5]; 16.6 µM (active) in assay [6]. Besides, the values for the Potency in [7] and in assay [8] were 3.31 µM (active) and 9.33 µM (active), respectively. The activity (max response) in [9] is -16.2% (inactive).
For `CC(c1cc2ccccc2s1)N(O)C(N)=O` (stereo unspecified), the Potency entry in assay [1], in assay [2], in [11], in [3] and in [10] was “inactive” in each case. Besides, the activity (max response) in assay [9] was -61.3% (inactive).
Consider `OCc1ccc(-c2nn(Cc3ccccc3)c3ccccc23)o1`, for which the Potency in assay [1] was 5.25 µM (active); in assay [2], 13.2 µM (active); in assay [11], 16.6 µM (active); in assay [12], 16.6 µM (active). In addition, the Potency entry in [3] is “inactive”. In addition, in assay [9], the activity (max response) is -19% (inactive).
On to `CCOC(=O)C=C[C@H](C[C@@H]1CCNC1=O)NC(=O)[C@@H](CC(=O)[C@@H](NC(=O)c1cc(C)on1)C(C)C)Cc1ccc(F)cc1`, for which the Potency entry in assay [1], in assay [2], in assay [11], in [12], in [4] and in assay [5] was “inactive” each time. Also, the Potency result in assay [6], in assay [7], in assay [8] and in assay [10] was “inactive” throughout.
Take `COc1cc2c(cc1OC)[C@@H]1C(=O)c3ccc4c(c3O[C@@H]1CO2)C=CC(C)(C)O4`: the Potency was 103 nM (active) and 93.4 nM (active) in assay [1]; 23.5 µM (active) in [2]; 20.9 µM (active) in assay [12]; 18.7 µM (active) in assay [3]; 18.7 µM (active) in assay [4]; 6.62 µM (active) in [5]. Further, the Potency is 2.64 µM (active) in [7], 16.6 µM (active) in assay [8], 0.178 µM (active) in [9] and 20 µM (active) in assay [10].
As to `Cc1ccccc1C(OCCN(C)C)c1ccccc1` (stereo unspecified), the Potency result in assay [1], in [2], in assay [11], in assay [3], in assay [4] and in [5] was “inactive” in each case. Moreover, the Potency result in assay [6], in assay [7], in assay [8] and in assay [10] was “inactive” in each case. In [9], the activity (max response) was 14.3% (inactive).
Regarding `Cc1cnc(-c2cc(N3CCN(C(=O)CCS(C)(=O)=O)CC3)ncc2Cl)c(C)c1`, the Potency entry in [1], in [2], in assay [11], in [3], in assay [4] and in assay [5] was “inactive” each time. Moreover, the Potency result in assay [6], in [7], in assay [8] and in assay [10] was “inactive” each time. In addition, the activity (max response) in assay [9] is -0.258% (inactive).
`CCCCC(CC)COC(=O)C(C#N)=C(c1ccccc1)c1ccccc1` (stereo unspecified): the Potency in [1] was 26.6 µM (active). The Potency result in [2], in assay [11], in assay [3], in [4], in assay [5] and in [6] was “inactive” each time. Also, the Potency entry in assay [7], in [8] and in assay [10] was “inactive” throughout. Besides, the activity (max response) in assay [9] was 0.298% (inactive) and -14.7% (inactive).
Regarding `Nc1nc2c(ncn2COC(CO)CO)c(=O)[nH]1`, the Potency entry in assay [1] and in assay [10] was “inactive” in each case. Also, the Potency in assay [2] is 26.4 µM (active); in assay [11] it was 26.4 µM (active); in assay [12] it was 23.5 µM (active); in assay [6] it was 23.5 µM (active); in assay [7], 20.9 µM (active). The activity (max response) in assay [9] is 8.16% (inactive) and -8.2% (inactive).
